# Screening results: PubChem BioAssay, Pan Lab, Icahn School of Medicine at Mount Sinai
# RBX1-CUL1 inh – blocks human RBX1-Cullin-1 di-ubiquitin formation. inhibition, % at 10 µM. in vitro K48 di-Ub FRET, acceptor:donor ratio, 45 min. AID 1347404. 0.6% of 140,000 active; in the data active = inhibition above about 25%
# Target sequence (P62877 whole entry, looked up): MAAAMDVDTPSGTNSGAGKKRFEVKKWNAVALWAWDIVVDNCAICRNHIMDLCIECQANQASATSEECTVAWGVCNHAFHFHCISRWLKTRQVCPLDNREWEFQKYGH
# Target sequence (Q13616 whole entry, looked up): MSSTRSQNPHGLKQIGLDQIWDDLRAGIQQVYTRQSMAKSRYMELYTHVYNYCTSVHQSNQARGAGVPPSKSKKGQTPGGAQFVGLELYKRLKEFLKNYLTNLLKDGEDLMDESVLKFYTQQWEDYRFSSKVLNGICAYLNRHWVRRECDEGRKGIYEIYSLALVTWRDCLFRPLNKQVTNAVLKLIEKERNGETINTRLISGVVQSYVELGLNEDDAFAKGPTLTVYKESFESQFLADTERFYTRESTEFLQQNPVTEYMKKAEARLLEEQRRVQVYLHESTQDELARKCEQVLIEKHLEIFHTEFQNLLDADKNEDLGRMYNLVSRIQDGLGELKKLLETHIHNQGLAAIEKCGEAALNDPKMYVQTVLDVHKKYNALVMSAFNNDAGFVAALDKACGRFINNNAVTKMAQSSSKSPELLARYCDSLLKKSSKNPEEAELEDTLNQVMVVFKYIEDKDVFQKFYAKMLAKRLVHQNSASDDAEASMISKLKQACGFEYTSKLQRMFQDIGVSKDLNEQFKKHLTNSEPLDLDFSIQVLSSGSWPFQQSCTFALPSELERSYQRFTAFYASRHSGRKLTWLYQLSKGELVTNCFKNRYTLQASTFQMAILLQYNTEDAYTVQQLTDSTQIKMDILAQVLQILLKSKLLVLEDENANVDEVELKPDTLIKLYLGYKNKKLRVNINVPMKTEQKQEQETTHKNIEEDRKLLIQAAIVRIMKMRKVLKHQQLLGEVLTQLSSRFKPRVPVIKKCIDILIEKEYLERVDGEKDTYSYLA
# Numbers without * were called inactive. The sample as a whole holds a higher share of hits than the screen did.
SMILES,RBX1-CUL1 inh
COc1cc2c(cc1OC)/C(=C/CC1(C)C(=O)CCC1=O)CCS2,13
Cc1c(CC(=O)NCc2ccon2)c2c(n1CC1CCCO1)CCCC2=O (stereo not given),-1
COc1ccc(N2C(=O)C(=O)N(C)C2=S)cc1,2
Cc1ccc(CNC(=O)c2ccc(Cl)cc2Cl)cc1,-1
O=c1cc(C(F)(F)F)nc(N2CCN(Cc3ccccc3)CC2)[nH]1,5
CCOc1ccc(NC(=S)NCCO)cc1,11
CCOc1cc(/C=C2\C(=O)NN(c3ccccc3)C2=O)cc(Cl)c1OCCCOc1ccc(Cl)cc1,2
COc1ccc(C2N(C(=O)C(F)(F)F)C=CN2C(=O)C(F)(F)F)cc1,4
COc1ccccc1-c1nnc2sc(/C=C/c3ccco3)nn12,20
C=CCSc1nnc2c(n1)OC(c1ccccc1OCCC)N(C(C)=O)c1ccccc1-2 (stereo not given),1
CCOc1ccc(N2C(=O)/C(=C/c3cc(C)n(C4CCCC4)c3C)C(=O)NC2=S)cc1,-4
O=C1c2ccccc2C(=O)c2c1nnn2Cc1ccc(F)cc1,13
CCCCC(=Nc1ccccc1C)C1C(=O)CC(c2ccccc2)CC1=O (stereo not given),7
Nc1ccnc2ncccc12,9
Nc1c(C(=O)Nc2ccccc2C(=O)O)sc2nc3c(cc12)CCCCCC3,9
COC(=O)C1C(=N)OC2=C(C(=O)CCC2)C1c1cccc(Br)c1 (stereo not given),106*
CC(=O)c1c(-c2ccccc2)ccnc1C,4
COC(=O)/C(=C1/C(=O)N(c2ccccc2)N=C1C)C(F)(F)F,39*
CC1=CC(C)=C2C=CC(=O)C(=O)C2O1 (stereo not given),99*
COc1ccccc1-n1c(O)c(C=C2C=Nc3ccccc32)c(=O)[nH]c1=S,15
Cc1cnc(C)c(-c2cc(F)cc3c2OC(CNC(=O)CCN(C)C2CCS(=O)(=O)C2)C3)n1 (stereo not given),7
O=C1NN(c2ccc(I)cc2)C(=O)/C1=C/c1ccc(Cl)cc1,59*
COC(=O)c1cccc(NC(=O)CSc2nnc(COc3c(C)cccc3C)n2C)c1,6
Cc1ccc(C(=O)/C=C/c2ccco2)c(O)c1,34*
Cc1cccc(NC(=O)COc2ccc(Br)cc2C=C2C(=O)NC(=S)NC2=O)c1,0
SMILES,RBX1-CUL1 inh
CN1C(=O)/C(=C/c2cc(Br)c(Sc3ccc(Cl)cc3)o2)C(=O)NC1=S,48*
CCn1cc(C(=O)N/N=C/c2ccccc2O)c(=O)c2cc(F)c(N/N=C/c3ccccc3O)cc21,3
COc1ccc(/C=C(/S)C(=O)O)cc1,89*
COc1cc(/C=C2\C(=O)NN(c3ccccc3)C2=O)cc(Br)c1OCCCOc1ccc(C)cc1,11
CC(=O)N1/C(=C/c2ccc(O)cc2)C(=O)c2ccccc21,60*
COC(=O)c1ccc([C@@H]2Nc3c(OC)ccc(C)c3[C@@H]3C=CC[C@@H]32)cc1,4
NCCNc1nc(-c2cccc(Br)c2)nnc1-c1ccccc1,54*
O=C(O)c1cc2cc(Br)ccc2oc1=O,10
O=C(Nc1ccc(Cl)cn1)c1ccc(Br)cc1Br,5
COCC(=O)N1CCCC(CCC(=O)NCc2ccccc2F)C1 (stereo not given),8
Cc1cccc(OCC(=O)NC(C)C(=O)N/N=C/c2ccc(OCc3c(C)cc(C)cc3C)cc2)c1 (stereo not given),12
O=c1/c(=C\c2cc(Cl)ccc2O)sc2n1C(c1ccccc1)C1=C(N=2)c2ccccc2CC1 (stereo not given),-5
CCNC(=O)C1CCN(Cc2ccc(F)cc2)CC1,13
Cc1cc(O)ccc1NS(=O)(=O)c1ccccc1,9
Cc1cc(Cl)ccc1OCc1cc(C2C3=C(CCCC3=O)OC(=N)C2C#N)sc1C (stereo not given),-5
Cc1ccccc1CS(=O)(=O)Nc1c(C)n(C)n(-c2ccccc2)c1=O,6
Cc1cc(C)c2c(=O)[nH]c(SCC(=O)c3ccc(O)c(O)c3)nc2n1,4
CN=C1CC=C(Br)C=C(C(=O)/C=C/c2ccc(Br)cc2)C1=O,36*
O=C1NN(c2ccccc2)C(=O)/C1=C/c1cc(Br)ccc1OCc1c(Cl)cccc1Cl,-1
CCOC(=O)N1CCN(Cc2c(C(=O)N3CCOCC3)nc3ccccn23)CC1,1
O=C1C(=Nc2ccc(Cl)c(Cl)c2)CC(=NS(=O)(=O)c2ccc(Cl)cc2)c2ccccc21,-15
CCOc1c(C(=O)c2cc(F)c(F)c(F)c2F)cnn1-c1nc2ccccc2o1,-5
O=C(NCCC1=CCCCC1)c1ccco1,4
CCOc1cc(/C=C2\C(=O)NN(c3ccccc3)C2=O)ccc1OCc1c(F)cccc1Cl,-7
O=C(O)c1ccc(C2Nc3ccc(Cl)cc3C3OCCC23)cc1 (stereo not given),-14
SMILES,RBX1-CUL1 inh
CN1C(=O)C(=O)c2cc(F)ccc21,1
Cc1cc(/C=C2\C(=N)N3N=C(c4ccc(F)cc4)SC3=NC2=O)c(C)n1-c1ccc(F)cc1,2
CCc1nc(SCC(=O)O)c2c3c(sc2n1)CCCC3,10
COc1ccc(CNC(=O)CN(Cc2ccc(Cl)c(Cl)c2)S(=O)(=O)c2ccccc2)cc1,-4
CCN(CC)CC(O)COc1ccc(CN2CCCCCCC2)cc1OC (stereo not given),9
O=C1CCCN1CCNCc1cccc(OCC(O)CN2CCOCC2)c1 (stereo not given),13
Cc1ccc(Nc2nc(Cl)nc(N3CCOCC3)n2)cc1Cl,-6
CCOC(=O)N1CCN(c2nc3c(c(Nc4ccc(OC)cc4)n2)C(=O)CCC3)CC1,0
COc1ccc(C=C2C(=O)c3ccccc3C2=O)cc1O,-2
O=C(O)c1cccc(N=C2C(=O)N(c3ccc(Cl)cc3Cl)C(=O)C2Cl)c1 (stereo not given),-7
O=C1SC(SCc2ccccc2Cl)=N/C1=C\C=C\c1ccco1,88*
CCCCC1C(=O)N=C2CC(c3ccccc3)CC(=O)C2C1=O (stereo not given),28*
CC(=O)n1c(=O)c2cc3ccccc3cc2c(=O)n1C(C)=O,6
CCOC(=O)N1CC=C2C(C#N)C(=N)C(C#N)(C#N)[C@H](c3cccc(F)c3)[C@H]2C1 (stereo not given in full),6
COc1nc2c(Cl)ccc(N)c2s1,5
COc1ccc(F)c(CN2CCCC(O)(CNC3CCCCC3)C2=O)c1 (stereo not given),6
N#CC1(C#N)[C@H](c2ccc(C(F)(F)F)cc2)[C@@H](C(=O)C23CC4CC(CC(C4)C2)C3)N2c3ccccc3C=C[C@@H]21,8
Cc1ccc(/C=C/C(=O)Nc2ccccc2C(N)=O)o1,0
CSC1=N/C(=C\c2ccc(OC3CCCC3)cc2)C(=O)S1,5
O=C(c1sccc1Cl)N1CCOc2ccc(CN3CCN(c4ncccn4)CC3)cc2C1,-4
CC(C)(C)c1cc(=O)n(-c2ccccc2)[nH]1,73*
Clc1nn2nnnc2c2ccccc12,30*
CCc1cc2n(nc1CC)c1ccccc1[n+]2Cc1ccc(C(=O)[O-])cc1,-2
Oc1c(Br)cc(C(=C(Cl)Cl)c2cc(Br)c(O)c(Br)c2)cc1Br,66*
